Results filed as inconclusive are left out. Calls of active or inactive are those of the source. Calls come from the whole dose curve; as a rule, active = well fitted cell-killing curve with a large enough effect in the repeat runs; inconclusive = weak or mixed curves, or effect the other way; inactive = flat fitted curve, though single readings scatter.
% is set by controls: 0 for no effect and ±100 for the full control effect.

This experiment can be described thus: cAMP Responsive Elements (CRE) small molecule agonists, cell-based qHTS assay: qHTS cell viability counter screen (AID 2060914). Note: nearly all actives have a fitted effect of over 50% in size. Conditions: CRE-bla HEK293T viability, CellTiter-Glo luminescence, 5 h; series mostly up to 92.4 µM; activity change, negative = cytotoxicity: at the top concentration. The gist of the method: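 HEK 293T CRE-bla; DMEM + 10% dialyzed FBS, 25 mM HEPES; 18 h pre-incubation; compound 3 h, 37 °C/5% CO2; CellTiter-Glo added after reporter read; luminescence after 30 min RT.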
As to `OCCN1CCN(CCCN2c3ccccc3Sc3ccc(Cl)cc32)CC1`, the “activity change, negative = cytotoxicity” value was 0.153% [at 42.5 µM] (inactive).
The same measure, in the same setting: the result for `CCN(CC)CCN` reads -0.275% [at 42.5 µM] (inactive); that for `CC12CCC(CC1=O)C2(C)C` (stereo not drawn), -18.2% (inactive).
As to `Cc1ccccc1Cl`, the Potency entry was “inactive”.
For the molecule `CCOC(=O)CC(=O)C(=O)OCC`, the “activity change, negative = cytotoxicity” value was -30.9% (inactive).
With `O=C(CCN1CCN2CCCC2C1)N1c2ccccc2Sc2ccc(Cl)cc21` (stereo not drawn), the activity change, negative = cytotoxicity is 5.15% [at 18.9 µM] (inactive).
For `CCO[Si](CCC1CCC2OC2C1)(OCC)OCC` (stereo not drawn), the “activity change, negative = cytotoxicity” value is 3.86% (inactive).
The same measure, in the same setting: under `O=C(Nc1ccccc1)Nc1ccccc1` stands -21.4% (inactive); under `O=C1c2ccccc2-c2ccccc21`, 0.521% (inactive); under `CCCC1C(CC)=CC(CC)=CN1c1ccccc1` (stereo not drawn), -21.2% (inactive).
As for `COC(C)=O`, the “activity change, negative = cytotoxicity” value was -0.159% (inactive).
On the same count and under the same terms, under `C=CCCCCCCCCCCCC` stands -7.96% (inactive); under `CCCCOC(=O)[C@H](C)O`, -0.583% (inactive); under `CCCCCCCC(=O)Oc1c(Br)cc(C#N)cc1Br`, -16% (inactive).
Same read-out and setting: the result for `CCCO[Si](OCCC)(OCCC)OCCC` reads -3.97% (inactive); that for `SC1CCCC1`, 0.778% (inactive); that for `CC(C)C(OC(=O)c1ccccc1)C(C)(C)COC(=O)c1ccccc1` (stereo not drawn), -26.1% (inactive).
Take `C1N2CN3CN1CN(C2)C3`: the Potency entry is “inactive”.
Consider `Cc1nccn1-c1ccc(Sc2cccc(C3(C(N)=O)CCOCC3)c2)cc1`, for which the “activity change, negative = cytotoxicity” value is 0.411% (inactive).
Still for that read-out and setting: the result for `CCCCCCCCCCCCCCOS(=O)(=O)O` reads -19.1% (inactive); that for `C/C=C/C=C/COC(=O)C(C)C`, 3.98% (inactive); that for `C=C(c1ccc(C(=O)O)cc1)c1cc2c(cc1C)C(C)(C)CCC2(C)C`, -1.62% (inactive).
With `Cc1ccc2c(c1)c1c3n2CCNC3CCC1` (stereo not drawn), the “activity change, negative = cytotoxicity” value is 3.39% [at 42.5 µM] (inactive).

The record behind these values is PubChem BioAssay (Tox21).
